Results as given in PubChem BioAssay (NCI).
About 83,000 compounds went through this panel and 20% of them were active in at least one assay; those are over-represented in the sample as a whole.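 96-well plates, one dose, 48 hours. Percent growth reported; active if below 10.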 Values without a mark were called inactive. Activity calls are given as the source filed them.

Key:
Experiment in all cases: NCI-60 one-dose screen, 48 h (100 = growth as untreated, 0 = no growth, -100 = all killed)
Conditions in all cases: 10 µM
[1] = tested on: T-47D breast
[2] = tested on: BT-549 breast
[3] = tested on: MDA-MB-435 melanoma
[4] = tested on: SW-620 colon
[5] = tested on: MCF7 breast
[6] = tested on: HCT-116 colon
[7] = tested on: HCC-2998 colon
[8] = tested on: KM12 colon
[9] = tested on: MDA-MB-468 breast

Compound | growth [1] | growth [2] | growth [3] | growth [4] | growth [5] | growth [6] | growth [7] | growth [8] | growth [9]
COc1cc(/C=C/C(=O)c2cc(OC)c(OC)c(OC)c2)ccc1Oc1nc(Nc2ccc(F)cc2)nc(N(C)C)n1 | 25.9% | -89.8% (active) | -62.4% (active) | 1.14% (active) | 2.35% (active) | -77.6% (active) | -81.5% (active) | -41.1% (active) | -39.6% (active)
Cc1ccc(-c2nc(Nc3ccc(C)c(S(N)(=O)=O)c3)c3ccccc3n2)cc1 | 84.2% | 104% | 74.6% | 37.2% | 26.2% | 29.5% | 49.5% | 40% | 1.27% (active)
COc1csc(/C=N/NC(=O)c2[nH]c3ccc(Br)cc3c2-c2ccccc2)c1 | 47.1% | 31.8% | -43.6% (active) | 17.9% | -3.06% (active) | -29.4% (active) | 7.87% (active) | 3.46% (active) | -18% (active)
CN1CCc2c(sc3ncnc(N/N=C/c4ccc5ccccc5c4)c23)C1 | 92.1% | 71.1% | 72.5% | 22.9% | 20.7% | -13.2% (active) | 73.8% | 78.1% | 42%
Cc1ccc(-c2cc(-c3cc4ccccc4nc3Cl)[nH]c(=O)n2)cc1 | 3.13% (active) | -76.8% (active) | 19.1% | -46.3% (active) | 1.81% (active) | -72.8% (active) | -1.29% (active) | -18.6% (active) | -7.37% (active)
CN1CCc2c(sc3ncnc(N/N=C/c4cn(-c5ccccc5)nc4-c4ccc(Cl)cc4)c23)C1 | 35.9% | 41.1% | 41.9% | 10.8% | -31.6% (active) | 2.65% (active) | 5.24% (active) | 21.6% | -55.4% (active)
